The results in this text go back to PubChem BioAssay (NCI).

What all share (experiment): NCI-60 one-dose screen, 48 h (100 = growth as untreated, 0 = no growth, -100 = all killed)
Holding throughout (settings): 10 µM unless noted

Assay [1] relates to T-47D breast.
The subject of assay [2] is MDA-MB-435 melanoma.
In assay [3] the test system is SW-620 colon.
Assay [4] concerns MCF7 breast.
The subject of assay [5] is HCT-116 colon.
The test system of assay [6] is HCC-2998 colon.
The subject of assay [7] is KM12 colon.
For assay [8], the system named is BT-549 breast.

SMILES strings stand for the structures. This is part of a sample that, as a whole, favours compounds with a hit. Of some 83,000 tested, about 20% had one in any assay.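 Step 1: grow cells in 96-well plates. Step 2: add test compound at a single concentration. Step 3: incubate 48 h. Step 4: record percent growth.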 A number with no mark means an inactive call. Active and inactive are the calls of the source. How the source made its calls: active means growth percent below 10; inactive means the rest.

With `N#Cc1c(N)n2c(nc1=Nc1ccc(Cl)cc1)sc1cc(Cl)ccc12`, the growth in assay [1] was 73.8%; in assay [2], 102%; in assay [3], 87.9%; in assay [4] it was 60.5%; in assay [5] it was 89.1%; in assay [6], 107%. In addition, the growth in assay [7] is 29.5%.

As for `COc1cc(-c2ncn(/C=C\c3nnco3)n2)cc(C(F)(F)F)c1`, the growth was 28.9% in assay [1]; 2.34% (active) in assay [2]; 14.6% in assay [3]; 8.23% (active) in assay [4]; 3.16% (active) in assay [5]; 7.01% (active) in assay [6]. Moreover, in assay [7], the growth was 10.7%.

Consider `OC(c1cccc(OCc2ccccc2)c1)c1nnc(-c2ccccc2)o1` (stereo not given), for which the growth in assay [1] was 72.9%; in assay [2], 101%; in assay [3], 104%; in assay [4], 95.1%; in assay [5] it was 101%; in assay [6] it was 112%. Moreover, the growth in assay [7] was 90.7%.

On to `CC(=O)Nc1cccc(C2=CC(c3ccc(C)cc3)n3ncnc3N2)c1` (stereo not given), for which the growth in assay [1] was 87.5%; in assay [2] it was 112%; in assay [3], 102%; in assay [4], 96.9%; in assay [5], 103%; in assay [6] it was 112%. For the same molecule, the growth in assay [7] is 97.2%.

`Cc1ccc(S(=O)(=O)NN/C(N)=N\S(=O)(=O)c2cc(C)c(Cl)cc2SCc2ccccc2)cc1`: the growth in assay [1] is 87.9%; in assay [2], 96.4%; in assay [3], 96.6%; in assay [4], 99.8%; in assay [5] it was 94.6%; in assay [6], 107%. Moreover, the growth in assay [7] is 97.3%.

As for `O=C1Nc2ccccc2/C1=N/N=C/c1ccsc1`, the growth in assay [1] is 87%; in assay [2], 105%; in assay [3], 97.8%; in assay [4], 49.5%; in assay [5], 103%; in assay [6], 108%. Also, the growth in assay [7] was 102%.

As to `CN(C)c1ccc(/C=N/NC(=O)COc2cc(=O)n(C)c3ccccc23)cc1`, the growth is 97.6% in assay [1]; 101% in assay [2]; 104% in assay [3]; 89.4% in assay [4]; 101% in assay [5]; 116% in assay [6]. Moreover, the growth in assay [7] was 109%.

Regarding `O=C1CCC(N2C(=O)c3cccc(NCCCC4CCN(CCNC(=O)c5cc6c(o5)C(=O)c5ccccc5C6=O)CC4)c3C2=O)C(=O)N1` (stereo not given), the growth is -5.59% (active) in assay [1]; -97.1% (active) in assay [2]; -77.9% (active) in assay [3]; -65.4% (active) in assay [4]; -56.9% (active) in assay [5]; -96% (active) in assay [6]. Moreover, the growth in assay [7] was -79.2% (active).

For `COc1cc(-c2ccc(N=Nc3c(O)c(C(=O)Nc4ccccc4OC)cc4ccccc34)c(OC)c2)ccc1N=Nc1c(O)c(C(=O)Nc2ccccc2OC)cc2ccccc12`, the growth is 103% in assay [1]; 99.9% in assay [2]; 91.8% in assay [3]; 91.1% in assay [4]; 81.8% in assay [5]; 97.7% in assay [6]. Moreover, in assay [7], the growth was 94.8%.

For `N#Cc1c(Oc2ccc([N+](=O)[O-])cc2)nc2sc3cc(Cl)ccc3n2c1=N`, the growth is 60.2% in assay [1]; 111% in assay [2]; 93.1% in assay [3]; 61.8% in assay [4]; 105% in assay [5]; 117% in assay [6]. In addition, the growth in assay [7] is 47.7%.

Take `CC(C)OC(=O)NNC(=O)c1ccncc1`: the growth was 106% in assay [1]; 109% in assay [2]; 98.2% in assay [3]; 88% in assay [4]; 97.5% in assay [5]; 119% in assay [6]. For the same molecule, the growth in assay [7] is 115%.

In the case of `CCCCNCC(=O)Nc1ccc(C(=O)OCC)cc1`, the growth in assay [1] is 96.8%; in assay [2] it was 105%; in assay [3], 105%; in assay [4] it was 98.4%; in assay [5], 86.4%; in assay [6], 100%. Also, the growth in assay [7] was 103%.

In the case of `Cc1ccc(S(=O)(=O)N(CC[C@@H]2C[C@H]2c2cc3ccccc3o2)C(=O)NC2CCCCC2)cc1`, the growth in assay [1] is 70.9%; in assay [2] it was 101%; in assay [3], 92.1%; in assay [4] it was 93.4%; in assay [5], 85%; in assay [6], 101%. Besides, the growth in assay [7] was 105%.

For the molecule `CSc1nc2sc3cc(Cl)ccc3n2c(=N)c1C#N`, the growth in assay [1] was 70%; in assay [2], 96.9%; in assay [3] it was 71.7%; in assay [4] it was 49%; in assay [5], 92.9%; in assay [6], 86.8%.

With `Nc1ccc2c(S(=O)(=O)O)ccc(S(=O)(=O)O)c2c1`, the growth was 82.5% in assay [1]; 107% in assay [2]; 106% in assay [3]; 93.1% in assay [4]; 93.9% in assay [5]; 98.7% in assay [6]. The growth in assay [7] was 110%.

As for `COc1ccc(N=c2nc3sc4cc(Cl)ccc4n3c(N)c2C#N)cc1`, the growth in assay [1] is 73.7%; in assay [2], 99.6%; in assay [3], 81.1%; in assay [4] it was 61.2%; in assay [5] it was 93.7%; in assay [6], 95.5%. For the same molecule, the growth in assay [7] was 24.7%.

Regarding `Cc1nc(Nc2ccc(NC(=S)Nc3ccccc3)cc2)nc2nc(SCc3ccccc3)[nH]c(=O)c12`, the growth was 88.5% in assay [1]; 109% in assay [2]; 108% in assay [3]; 87.3% in assay [4]; 112% in assay [5]; 111% in assay [6]. Moreover, in assay [7], the growth is 107%.

As to `C=C(C)[C@@H]1CC[C@]2(C(=O)NCC(=O)O)CC[C@]3(C)[C@H](CC[C@@H]4[C@@]5(C)Cc6c([nH]c7ccccc67)C(C)(C)[C@@H]5CC[C@]43C)[C@@H]12`, the growth was 65.7% in assay [8]; 87.1% in assay [2]; 85% in assay [3]; 81.4% in assay [4]; 77.4% in assay [5]; 98.4% in assay [6]. The growth in assay [7] was 88.1%.
